Data from PubChem BioAssay AID652176 (Sanford-Burnham Center for Chemical Genomics, 2013).
The campaign covered roughly 2,400 compounds. About 25 (1%) were called active. The list is a sample of the results. Values without a mark were called inactive.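 How the source made its calls: active means replicate-average signal at least 3 plate SD below neutral wells, shown as high inhibition, flagging enzyme-inhibiting false positives; inactive means the rest.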

The compounds below were run on Beta-galactosidase (Escherichia coli), counter-screen for EBI2 antagonists (assay: inhibitors of purified bacterial beta-gal – biochemical, luminescence, single concentration, counter-screen for EBI2 antagonist project, confirmation (AID 652176;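 further: 0% = DMSO wells with enzyme and 100% = wells lacking enzyme; higher means stronger loss of beta-gal luminescence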)). Conditions: luminescent Galacton Star, 15 min, at 5 µM, active compounds read high.
`O=c1[nH]c(CN2CCN(S(=O)(=O)c3ccc4c(c3)OCCO4)CC2)nc2sc3c(c12)CCCC3` was tested, and the inhibition was 5.78%.
Work on `CN1CCc2ccccc2C1Cc1ccccc1NC(=O)c1sc2ccccc2c1Cl` (centres undefined) yielded an inhibition of -9.49%.
Work on `COc1ccc(C(C(=O)NC2CCCCC2)N(C(=O)c2snc(C(N)=O)c2N)c2ccccc2OC)cc1` (centres undefined) yielded an inhibition of 1.73%.
`N#Cc1ccc(C(c2nnnn2CCc2ccccc2)N2CCCCCC2)cc1` (centres undefined) showed an inhibition of 7.67%.
For `COc1ccc(-c2nc(N)ncc2-c2ccc(Cl)cc2)c(O)c1`, the inhibition was 5.17%.
Work on `O=C(c1cc2ccccc2o1)N1CCN(S(=O)(=O)c2ccc(Cl)s2)CC1` yielded an inhibition of 3.41%.
Compound `CC1(Cc2ccccc2C#N)C(=O)Nc2ccc(-c3ccc4[nH]ccc4c3)cc21` (centres undefined) has an inhibition of -12.8%.
Work on `O=C(NCc1ccc(Cl)cc1)c1cc(=O)nc2sc(-c3ccccc3)nn12` yielded an inhibition of 2.99%.
`Cc1cccc(-n2c(O)c(C=Nc3ccccc3N)c(=O)[nH]c2=O)c1` showed an inhibition of 1.72%.
In the case of `CCOC(=O)N1CCN(C(=O)CSc2ccc(Cl)cc2)CC1`, the inhibition is reported as 5.7%.
`O=C(CSc1ccccc1)Nc1cc(Cl)ccc1Oc1ccccc1` was tested, and the inhibition was -9.14%.
In the case of `FC(F)(F)Oc1ccccc1C(c1nnnn1C1CCCCC1)N1CCN(C/C=C/c2ccccc2)CC1` (centres undefined), the inhibition is reported as 3.49%.
In the case of `O=C(Nc1ncc2c(n1)CC(c1ccco1)CC2=O)c1ccc(Cl)cc1` (centres undefined), the inhibition is reported as 8.95%.
`CCOC(=O)C1CCN(C(=O)COc2cc(C)c(Br)c(C)c2)CC1` gave an inhibition of 2.96%.
In the case of `CCCC1CCC(=NNC(=S)NCCc2ccccc2)CC1` (centres undefined), the inhibition is reported as -11.9%.
`Cc1ccc(OCC(=O)N2CCN(C(=O)c3cccnc3)CC2)cc1` showed an inhibition of -9.4%.
`O=C(c1cc2ccccc2s1)N1CCN(c2ccccn2)CC1` showed an inhibition of -19.7%.
With `Fc1ccccc1/C=N/Nc1cc(N2CCCCC2)ncn1` the inhibition was -5.12%.
`Cc1ccc2oc(=O)c3cnn(CC(=O)N(Cc4ccco4)C4CCCCC4)c3c2c1` gave an inhibition of -17.5%.
`CCOC(=O)N1CCN(C(=O)COc2ccc(Cl)cc2C)CC1` showed an inhibition of 11%.
With `O=C(COc1ccc2ccccc2c1)N1CCN(C(=O)c2cccs2)CC1` the inhibition was 6.4%.
For `COc1ccccc1CCNC(=O)C1CCN(C(=O)/C=C/c2ccccc2)CC1`, the inhibition was 6.37%.
`Cc1cccc(C)c1-n1nnnc1C(CCc1ccccc1)N1CCN(C/C=C/c2ccccc2)CC1` (centres undefined) gave an inhibition of -14.6%.
With `Cc1nc(-c2ccccc2)sc1C(=O)/C=C/c1ccccc1` the inhibition was 12%.
